Results published in PubChem BioAssay (EPA / NIEHS).
Activity calls are given as the source filed them. The calls were made as follows: active = hit-call score of the fitted dose curve at least 0.9, where 1 is the maximum; inactive = score below 0.9.

How the values were obtained:
[1] = ATG_CRE_CIS: Attagene CIS-FACTORIAL HepG2 Assay for human cAMP Responsive Element (CRE) binding protein 3 (AID 2282926); conditions: HepG2 CRE cis-reporter, Attagene multiplexed mRNA; actives raise or lower the signal
How it was run: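 Multiplexed transcription-unit reporters transfected into HepG2; 24 h dosing; RT-PCR/capillary electrophoresis fluorescence read-out; bidirectional fit vs DMSO.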

[2] = target: CCAAT/enhancer-binding protein beta (Homo sapiens) (UniProt P17676); experiment: ATG_C_EBP_CIS: Attagene CIS-FACTORIAL HepG2 Assay for human CCAAT/Enhancer Binding Protein (C/EBP) beta (AID 2282927); conditions: HepG2 Attagene cis-factorial transcription factor reporter; actives raise or lower the signal
How it was run: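 Endogenous C/EBPb-driven reporter transcripts measured in transfected human HepG2 cells at 24 h via RT-PCR and capillary electrophoresis of labelled fragments. Activity fitted in both directions relative to DMSO baseline.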

[3] = ATG_CMV_CIS: Attagene CIS-FACTORIAL HepG2 Assay for human CMV (Internal Marker) (AID 2282928); conditions: HepG2 CMV promoter reporter, transcription factor profiling; actives raise or lower the signal;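 also: endpoint acts as a background internal control marker rather than a target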
How it was run: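 HepG2 cells transiently transfected with multiple cis-regulated reporter units; 24 h compound exposure. Reporter mRNA quantified by RT-PCR, 6-FAM primer-extension labeling, HpaI digestion and capillary electrophoresis; bidirectional fitting against DMSO baseline.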

[4] = ATG_DR4_LXR_CIS: Attagene CIS-FACTORIAL HepG2 Assay for human Liver X Receptor (LXR), DR4 submotif (AID 2282929); conditions: HepG2 Attagene DR4 cis-reporter, mRNA transcription; actives raise or lower the signal
How it was run: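 DR4 cis-reporter in HepG2, 24 h exposure. Detection: RT-PCR, 6-FAM labelling, CE fragment analysis. Endpoint fitted bidirectionally, DMSO = baseline.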

[5] = target: Aryl hydrocarbon receptor (Homo sapiens) (UniProt P35869); experiment: ATG_Ahr_CIS: Attagene CIS-FACTORIAL HepG2 Assay for human Aryl Hydrocarbon Receptor (Ahr) (AID 2282930); conditions: HepG2 AhR cis-factorial reporter transcription; actives raise or lower the signal
How it was run: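 Reporter mRNA levels, quantified by RT-PCR and fluorescent capillary electrophoresis, reflect endogenous AhR transcriptional activity in HepG2 cells carrying transfected cis-promoter reporter constructs. Readout at 24 h post-dose; gain or loss fitted against DMSO baseline.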

[6] = ATG_AP_1_CIS: Attagene CIS-FACTORIAL HepG2 Assay for human Activator Protein 1 (AP-1) (AID 2282931); conditions: HepG2 Attagene cis-factorial AP-1 reporter mRNA; actives raise or lower the signal
How it was run: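 Cis-regulated reporter units transiently expressed in HepG2 report endogenous transcription-factor activity. Signal: reporter mRNA at 24 h, via RT-PCR and fluorescent capillary electrophoresis. Endpoint derived by bidirectional fitting, DMSO as negative control.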

[7] = ATG_AP_2_CIS: Attagene CIS-FACTORIAL HepG2 Assay for human Activator Protein 2 (AP-2) (AID 2282932); conditions: HepG2 AP-2 cis-reporter, Attagene transcription factor profiling; actives raise or lower the signal
How it was run: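 Step one: transient transfection of HepG2 with reporter transcription units. Step two: 24 h chemical exposure. Step three: RNA extraction, RT-PCR, labelled fragment analysis by capillary electrophoresis; DMSO serves as baseline.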

[8] = ATG_BRE_CIS: Attagene CIS-FACTORIAL HepG2 Assay for human Bone Morphogenetic Protein (BMP) Response Element (BRE) (AID 2282933); conditions: HepG2 BMP response element reporter, Attagene transcription factor profiling; actives raise or lower the signal
How it was run: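 Gain- or loss-of-signal was derived by bidirectional fitting against DMSO controls. The signal came from reporter mRNA, measured by RT-PCR and capillary electrophoresis, in HepG2 cells transiently carrying multiple reporter units and dosed for 24 h.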

[9] = target: Transcription factor E2F1 (Homo sapiens) (UniProt Q01094); experiment: ATG_E2F_CIS: Attagene CIS-FACTORIAL HepG2 Assay for human E2F Transcription Factor 1 (AID 2282935); conditions: HepG2 Attagene cis-reporter, E2F reporter RNA transcripts; actives raise or lower the signal
How it was run: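 Total RNA from 24 h-treated, reporter-transfected HepG2 cells undergoes DNase I treatment, oligo(dT) reverse transcription, PCR and 6-FAM primer extension before capillary electrophoresis.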

[10] = ATG_E_Box_CIS: Attagene CIS-FACTORIAL HepG2 Assay for human Enhancer Box (E-box) (AID 2282936); conditions: HepG2 E-box cis-reporter transcription, actives raise or lower the signal
How it was run: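 DMSO served as negative control and baseline for bidirectional fitting. Human hepatoma HepG2 cells, transiently transfected with cis-reporter constructs, were dosed 24 h; reporter mRNA read by RT-PCR and capillary electrophoresis.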

[11] = ATG_M_61_CIS: Attagene CIS-FACTORIAL HepG2 Assay for M61 Transcription Factor (Internal Marker) (AID 2282937); conditions: HepG2 Attagene CIS-FACTORIAL M61 internal marker reporter; actives raise or lower the signal
How it was run: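 Background-control endpoint: HepG2 cells with cis-regulated reporter constructs, 24 h exposure, reporter mRNA detected via fluorescent primer extension and capillary electrophoresis; values from bidirectional fitting with DMSO baseline.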

[12] = ATG_EGR_CIS: Attagene CIS-FACTORIAL HepG2 Assay for human Early Growth Response 1 (EGR1) (AID 2282938); conditions: HepG2 Attagene CIS-FACTORIAL EGR reporter mRNA; actives raise or lower the signal
How it was run: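 Endpoint derived by bidirectional fitting versus DMSO vehicle. Method: cis-promoter reporter units transfected into HepG2, 24 h dosing, RNA isolation, RT-PCR with 6-FAM primer extension and HpaI digestion, then capillary electrophoresis fluorescence detection.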

[13] = ATG_M_19_CIS: Attagene CIS-FACTORIAL HepG2 Assay for M19 Transcription Factor (Internal Marker) (AID 2282939); conditions: HepG2 Attagene CIS-FACTORIAL M19 internal marker reporter; actives raise or lower the signal
How it was run: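 Following a 24 h exposure, RNA from transfected HepG2 cells was reverse-transcribed, PCR-amplified with reporter-specific primers, end-labelled with 6-FAM and HpaI-digested before capillary separation. Values represent gain or loss versus DMSO.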

[14] = ATG_Ets_CIS: Attagene CIS-FACTORIAL HepG2 Assay for human Erythroblast Transformation Specific (ETS) (AID 2282941); conditions: HepG2 ETS cis-reporter transcription, actives raise or lower the signal
How it was run: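 HepG2 cells transiently transfected with cis-promoter reporter transcription units were dosed for 24 h; reporter mRNA was measured by RT-PCR, 6-FAM primer extension, HpaI digestion and capillary electrophoresis, with bidirectional fitting against DMSO baseline.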

[15] = target: Hepatocyte nuclear factor 3-beta (Homo sapiens) (UniProt Q9Y261); experiment: ATG_FoxA2_CIS: Attagene CIS-FACTORIAL HepG2 Assay for human Forkhead box A2 (FOXA2) (AID 2282942); conditions: HepG2 cis-reporter transcription factor activity, 24 h; actives raise or lower the signal
How it was run: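 Measured: reporter mRNA induction or loss in HepG2 transiently carrying multiple cis-regulated reporter units, 24 h after dosing. Quantified by RT-PCR plus capillary electrophoresis, normalised to DMSO.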

[16] = ATG_FoxO_CIS: Attagene CIS-FACTORIAL HepG2 Assay for human Forkhead box O (FoxO) (AID 2282943); conditions: HepG2 Attagene cis-reporter, FoxO element, mRNA; actives raise or lower the signal
How it was run: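 Endogenous transcription factor activity read from multiplexed cis-promoter reporter transcripts in transiently transfected HepG2, 24 h after dosing. Reporter RNA measured via RT-PCR plus capillary electrophoresis of FAM-labeled products; gain or loss relative to DMSO.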

[17] = ATG_GATA_CIS: Attagene CIS-FACTORIAL HepG2 Assay for human GATA Binding Protein (AID 2282944); conditions: HepG2 GATA cis-element reporter, Attagene multiplex mRNA; actives raise or lower the signal
How it was run: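 DMSO serves as negative control and baseline for bidirectional fitting of reporter mRNA changes. HepG2 cells bearing transiently transfected cis-promoter reporters were exposed 24 h; transcripts detected via RT-PCR and capillary electrophoresis.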

[18] = ATG_GLI_CIS: Attagene CIS-FACTORIAL HepG2 Assay for human Zinc Finger Protein GLI1 (AID 2282945); conditions: HepG2, Attagene cis-factorial reporter mRNA, GLI element; actives raise or lower the signal
How it was run: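 Bidirectional curve fits relative to DMSO, using reporter mRNA levels from RT-PCR plus capillary electrophoresis. Cells were HepG2 transiently carrying cis-regulated reporter constructs, harvested 24 h after dosing.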

[19] = ATG_ERE_CIS: Attagene CIS-FACTORIAL HepG2 Assay for Estrogen Response Element (ERE) (AID 2282940); conditions: HepG2 ERE cis-reporter, Attagene RNA transcript; actives raise or lower the signal
How it was run: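 HepG2, transient cis-reporter units, 24 h exposure. RNA isolated, oligo(dT) RT, reporter-specific PCR, FAM extension, HpaI cut, CE detection. Gain/loss-of-signal vs DMSO.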

Measured: AC50

Chain of CCAAT/enhancer-binding protein beta (Homo sapiens) (P17676 whole entry, looked up, the tested form may be a part): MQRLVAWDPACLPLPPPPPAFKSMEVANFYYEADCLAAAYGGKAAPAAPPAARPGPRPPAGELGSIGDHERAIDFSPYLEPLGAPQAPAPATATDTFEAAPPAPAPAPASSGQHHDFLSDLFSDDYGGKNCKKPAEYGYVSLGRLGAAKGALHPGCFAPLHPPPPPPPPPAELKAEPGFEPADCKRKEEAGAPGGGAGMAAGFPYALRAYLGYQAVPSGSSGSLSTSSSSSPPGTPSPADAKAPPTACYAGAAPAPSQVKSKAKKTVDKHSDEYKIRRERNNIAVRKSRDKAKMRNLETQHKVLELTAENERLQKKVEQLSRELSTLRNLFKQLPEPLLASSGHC
Chain of Hepatocyte nuclear factor 3-beta (Homo sapiens) (Q9Y261 whole entry, looked up): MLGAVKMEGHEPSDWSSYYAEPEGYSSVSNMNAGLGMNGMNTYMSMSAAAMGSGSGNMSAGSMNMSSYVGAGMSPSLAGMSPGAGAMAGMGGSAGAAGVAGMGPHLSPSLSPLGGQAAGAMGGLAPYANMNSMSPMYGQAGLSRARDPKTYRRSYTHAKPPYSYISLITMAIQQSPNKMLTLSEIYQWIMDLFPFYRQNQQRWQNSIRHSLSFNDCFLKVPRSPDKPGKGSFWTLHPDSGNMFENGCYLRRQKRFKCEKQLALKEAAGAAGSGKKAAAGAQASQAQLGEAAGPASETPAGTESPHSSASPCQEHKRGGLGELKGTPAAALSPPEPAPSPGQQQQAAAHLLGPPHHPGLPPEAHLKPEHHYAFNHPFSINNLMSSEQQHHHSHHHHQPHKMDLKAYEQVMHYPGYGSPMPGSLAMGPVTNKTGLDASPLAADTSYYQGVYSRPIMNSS
Chain of Aryl hydrocarbon receptor (Homo sapiens) (P35869 whole entry, looked up): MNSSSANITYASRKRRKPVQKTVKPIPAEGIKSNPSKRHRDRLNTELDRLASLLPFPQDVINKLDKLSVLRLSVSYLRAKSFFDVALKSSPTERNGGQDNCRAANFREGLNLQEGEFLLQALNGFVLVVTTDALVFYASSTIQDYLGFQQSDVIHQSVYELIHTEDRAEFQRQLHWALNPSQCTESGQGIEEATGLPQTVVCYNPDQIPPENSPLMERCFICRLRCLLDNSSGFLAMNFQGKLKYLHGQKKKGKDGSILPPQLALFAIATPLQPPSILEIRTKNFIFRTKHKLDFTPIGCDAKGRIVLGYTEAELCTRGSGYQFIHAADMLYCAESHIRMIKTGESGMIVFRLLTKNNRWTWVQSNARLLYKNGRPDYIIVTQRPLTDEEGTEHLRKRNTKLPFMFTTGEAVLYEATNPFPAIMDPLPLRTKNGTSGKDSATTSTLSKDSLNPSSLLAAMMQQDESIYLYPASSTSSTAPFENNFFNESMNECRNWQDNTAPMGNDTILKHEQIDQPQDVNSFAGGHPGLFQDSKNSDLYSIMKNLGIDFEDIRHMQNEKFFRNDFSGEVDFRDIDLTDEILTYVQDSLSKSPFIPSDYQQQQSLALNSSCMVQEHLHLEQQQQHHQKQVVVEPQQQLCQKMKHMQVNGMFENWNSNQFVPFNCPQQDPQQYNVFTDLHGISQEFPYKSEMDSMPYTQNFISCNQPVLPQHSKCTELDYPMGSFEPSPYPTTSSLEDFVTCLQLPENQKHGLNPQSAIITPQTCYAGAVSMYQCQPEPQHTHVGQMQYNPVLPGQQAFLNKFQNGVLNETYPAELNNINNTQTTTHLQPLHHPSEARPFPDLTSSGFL
Chain of Transcription factor E2F1 (Homo sapiens) (Q01094 whole entry, looked up): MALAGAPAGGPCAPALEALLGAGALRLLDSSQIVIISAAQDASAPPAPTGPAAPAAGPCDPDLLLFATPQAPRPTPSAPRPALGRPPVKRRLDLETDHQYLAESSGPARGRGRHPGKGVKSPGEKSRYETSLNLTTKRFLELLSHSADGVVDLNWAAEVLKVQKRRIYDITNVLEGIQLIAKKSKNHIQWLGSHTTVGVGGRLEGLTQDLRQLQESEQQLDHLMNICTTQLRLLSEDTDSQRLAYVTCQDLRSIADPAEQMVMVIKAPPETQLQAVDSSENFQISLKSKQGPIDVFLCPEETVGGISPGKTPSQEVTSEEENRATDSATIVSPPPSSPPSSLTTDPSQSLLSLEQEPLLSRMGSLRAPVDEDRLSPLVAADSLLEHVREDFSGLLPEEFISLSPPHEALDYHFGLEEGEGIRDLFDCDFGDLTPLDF

C=COCCOCCOCCOC=C
not listed: [19]
inactive: all other assays above

COc1cc(C)cc(O)c1
not listed: [19]
inactive: all other assays above

Sc1nc(S)nc(S)n1
not listed: [19]
inactive: all other assays above

CCCCCCCCCCCCCC(=O)O
not listed: [14]
inactive: all other assays above

CC1=CCC(O)(C(C)C)CC1 (stereo unspecified)
not listed: [14]
inactive: all other assays above

O=Cc1ccc(Cl)c([N+](=O)[O-])c1
inactive: [2] | [5] | [7] | [9] | [11] | [13] | [19] | [17]
active: [1] 129 µM | [3] 168 µM | [4] 48.4 µM | [6] 25.8 µM | [8] 131 µM | [10] 47.7 µM | [12] 129 µM | [15] 145 µM | [16] 128 µM | [18] 165 µM

CCOc1ccccc1OCC
not listed: [19]
inactive: all other assays above
